These results are taken from PubChem BioAssay (NCI).

Compounds without any hit were thinned out: in the full panel of roughly 83,000, 20% have a hit.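 Assay: single dose, 48 h. Readout: percent growth (0 = no net growth; negative = cell death). Active: <10.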 A number with no mark means an inactive call. Activity calls are given as the source filed them.

Test systems include NCI-H23 lung; NCI-H226 lung; HOP-62 NSCLC; NCI-H460 lung; HOP-92 NSCLC; NCI-H522 lung; A549/ATCC NSCLC; 786-0 renal; COLO 205 colon; DU-145 prostate; K-562 leukemia; MALME-3M melanoma; MDA-MB-231 breast; RXF 393 renal; SF-268 CNS; SF-295 CNS; SF-539 CNS; UACC-257 melanoma; M14 melanoma.
Holding throughout (experiment): NCI-60 one-dose screen, 48 h (100 = growth as untreated, 0 = no growth, -100 = all killed)
What all share (settings): 10 µM unless noted

As to `CO[C@H]1[C@H](O[C@@H]2C[C@@H]3C/C=C/C(=O)O[C@@H](CO)C[C@H](O)[C@@H]4C[C@H](C)[C@H](C/C=C\C=C\[C@H](C)C[C@H](C2)O3)O4)O[C@@H](C)[C@H](O)[C@H]1O`, the growth with NCI-H23 lung is 22.5%; in the test with NCI-H226 lung, 37.9%; in the test on HOP-62 NSCLC it was 65.8%; in the test on NCI-H460 lung, 54.5%; in the test with HOP-92 NSCLC, 95.2%; in the test on NCI-H522 lung it was 27.2%. For the same compound, the growth is 47% in the test with A549/ATCC NSCLC; 78.7% in the test with 786-0 renal; 37.6% in the test on COLO 205 colon; 52.5% with DU-145 prostate; 25.4% with K-562 leukemia; 85.5% in the test on MALME-3M melanoma. The growth is 92.9% in the test on MDA-MB-231 breast; 88% in the test with RXF 393 renal; 86.4% in the test with SF-268 CNS; 14.1% with SF-295 CNS; 70.8% in the test on SF-539 CNS; 9.72% (active) in the test on UACC-257 melanoma. The growth in the test on M14 melanoma is 74.7%.
For the compound `CCC(Br)(CC)C(=O)NC(N)=O`, the growth was 108% in the test on NCI-H23 lung; 96.4% in the test on NCI-H226 lung; 103% in the test on NCI-H460 lung; 103% in the test on HOP-92 NSCLC; 105% with NCI-H522 lung; 104% with A549/ATCC NSCLC. In addition, the growth was 107% in the test on 786-0 renal; 108% in the test on COLO 205 colon; 107% with DU-145 prostate; 105% in the test on K-562 leukemia; 106% in the test with MALME-3M melanoma; 121% in the test with MDA-MB-231 breast. Moreover, the growth in the test on RXF 393 renal is 114%; with SF-268 CNS it was 102%; in the test with SF-295 CNS, 97.7%; in the test on SF-539 CNS, 89.9%; with UACC-257 melanoma it was 104%; with M14 melanoma, 102%.
As to `O=C1c2ccccc2C(=O)N1N1CC1c1ccccc1` (stereo unspecified), the growth in the test with NCI-H23 lung is 96.3%; with NCI-H226 lung, 102%; with HOP-62 NSCLC, 111%; in the test with NCI-H460 lung, 111%; in the test on NCI-H522 lung, 85.9%; in the test on A549/ATCC NSCLC it was 98.8%. The growth was 98.9% with 786-0 renal; 101% with COLO 205 colon; 109% in the test on DU-145 prostate; 97.7% in the test on K-562 leukemia; 91.9% in the test on MALME-3M melanoma; 118% with MDA-MB-231 breast. The growth in the test on RXF 393 renal is 107%; in the test on SF-268 CNS, 104%; in the test with SF-295 CNS, 104%; in the test with SF-539 CNS it was 102%; with UACC-257 melanoma, 101%; in the test on M14 melanoma, 100%.
Turning to `C[C@]12CCC3[C@@H](C[C@@H]4SC(Nc5ccccc5)=N[C@@]45CC(=O)CC[C@]35C)[C@@H]1CCC2=O` (stereo partly specified), the growth in the test with NCI-H23 lung is 42.5%; with NCI-H226 lung it was 49.4%; in the test with HOP-62 NSCLC it was 12.6%; in the test on NCI-H460 lung, -13% (active); with HOP-92 NSCLC it was -18.2% (active); in the test on NCI-H522 lung, -66% (active). The growth with A549/ATCC NSCLC was 33.5%; in the test with 786-0 renal it was -45% (active); in the test with COLO 205 colon it was -46.3% (active); in the test on DU-145 prostate, -14.7% (active); in the test on K-562 leukemia it was 1.87% (active); in the test on MALME-3M melanoma, 8.73% (active). Further, the growth was 5.67% (active) in the test on MDA-MB-231 breast; -63.8% (active) in the test with RXF 393 renal; 27% with SF-268 CNS; 24.2% in the test with SF-295 CNS; -44.8% (active) in the test with SF-539 CNS; 3.21% (active) in the test on UACC-257 melanoma. For the same compound, the growth in the test with M14 melanoma is 0.48% (active).
Take `O=c1c2ccccc2nc(-c2ccccc2Cl)n1-c1nnc(C(F)(F)F)s1`: the growth was -0.336% (active) in the test on NCI-H23 lung; 42.9% in the test with NCI-H226 lung; 58.7% in the test with HOP-62 NSCLC; 24.7% in the test with NCI-H460 lung; -23.4% (active) with NCI-H522 lung; 37.3% with A549/ATCC NSCLC. For the same compound, the growth with 786-0 renal was 22.4%; in the test with COLO 205 colon, 43.6%; in the test with DU-145 prostate it was 56.8%; in the test with K-562 leukemia, 11.4%; in the test with MALME-3M melanoma, -11.5% (active); in the test with MDA-MB-231 breast it was 52.3%. Also, the growth in the test with RXF 393 renal was 38.9%; in the test with SF-268 CNS, 38.8%; in the test on SF-295 CNS it was 12%; with SF-539 CNS, 19.7%; in the test on UACC-257 melanoma, 30%; in the test on M14 melanoma it was 35.1%.
As to `N#CCc1ccc(CC#N)cc1`, the growth was 103% with NCI-H23 lung; 90.4% in the test with NCI-H226 lung; 88.4% in the test with HOP-62 NSCLC; 101% with NCI-H460 lung; 3.82% (active) with HOP-92 NSCLC; 91.5% with NCI-H522 lung. Besides, the growth in the test with A549/ATCC NSCLC is 82.1%; in the test on 786-0 renal, 97.5%; with COLO 205 colon it was 111%; in the test on DU-145 prostate it was 116%; with K-562 leukemia it was 95.5%; in the test on MALME-3M melanoma it was 118%. In addition, the growth is 96.7% with MDA-MB-231 breast; 106% in the test with RXF 393 renal; 105% with SF-268 CNS; 100% with SF-295 CNS; 89% in the test on UACC-257 melanoma; 98.1% in the test with M14 melanoma.
Take `N#CCCc1ccccc1`: the growth with NCI-H23 lung is 104%; with NCI-H226 lung it was 95.4%; with NCI-H460 lung, 112%; in the test with NCI-H522 lung, 95.3%; in the test on 786-0 renal, 106%; in the test with COLO 205 colon, 109%. Also, the growth was 119% in the test on DU-145 prostate; 108% in the test with K-562 leukemia; 113% with MALME-3M melanoma; 107% in the test with MDA-MB-231 breast; 114% with RXF 393 renal; 106% in the test with SF-268 CNS. Besides, the growth in the test on SF-295 CNS was 108%; in the test on SF-539 CNS, 96.2%; with UACC-257 melanoma it was 95%; with M14 melanoma, 106%.
